Assay results published in PubChem BioAssay (NCATS).
Inconclusive results are not listed. Active and inactive are the calls of the source. Calls come from the whole dose curve; as a rule, active = well fitted curve in the direction sought with a large enough effect; inconclusive = small, poorly fitted or top-dose-only effect, or another doubt; inactive = no such curve, though single readings can be large; an effect the other way counts as inactive or inconclusive.

Legend:
[1] = S16 Schwann cell PMP22 intronic element firefly luciferase assay (AID 624032);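 note: plate controls were DMSO for no effect and PTC124 positive control mean for full effect; nearly all actives have a fitted effect of over 30% in size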
In short: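 Rat S16 Schwann cells stably carrying a PMP22 intronic element-driven Fluc reporter were seeded overnight, then exposed to compounds for 24 h at 37 °C. Luminescence was normalized to PTC124 (positive control) and DMSO (0% activity).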

7G8 = test: qHTS profiling for inhibitors of Plasmodium falciparum proliferation (AID 504749); note: nearly all actives have a fitted effect of over 60% in size; note: potency is the fitted concentration of half-maximal effect; details: P. falciparum in erythrocytes, SYBR Green DNA, 72 h; series mostly up to 12.8 µM
In short: (§1)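 Parasite proliferation within erythrocytes, 72 h exposure. Endpoint: SYBR Green I fluorescence after overnight lysis at room temperature. Controls: 0.29 uM artemisinin, DMSO.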

CP215 = test: as above; details: P. falciparum in erythrocytes, SYBR Green DNA, 72 h; series mostly up to 12.8 µM
In short: as §1

CP237 = test: as above; details: P. falciparum in erythrocytes, SYBR Green DNA, 72 h; series mostly up to 12.8 µM
In short: as §1

CP260 = test: as above; details: P. falciparum in erythrocytes, SYBR Green DNA, 72 h; series mostly up to 12.8 µM
In short: as §1

CP266 = test: as above; details: P. falciparum in erythrocytes, SYBR Green DNA, 72 h; series mostly up to 12.8 µM
In short: as §1

CP269 = test: as above; details: P. falciparum in erythrocytes, SYBR Green DNA, 72 h; series mostly up to 12.8 µM
In short: as §1

CP297 = test: as above; details: P. falciparum in erythrocytes, SYBR Green DNA, 72 h; series mostly up to 12.8 µM
In short: as §1

CP315 = test: as above; details: P. falciparum in erythrocytes, SYBR Green DNA, 72 h; series mostly up to 12.8 µM
In short: as §1

CP335 = test: as above; details: P. falciparum in erythrocytes, SYBR Green DNA, 72 h; series mostly up to 12.8 µM
In short: as §1

GB4 = test: as above; details: P. falciparum in erythrocytes, SYBR Green DNA, 72 h; series mostly up to 12.8 µM
In short: as §1

ICS = test: as above; details: P. falciparum in erythrocytes, SYBR Green DNA, 72 h; series mostly up to 12.8 µM
In short: as §1

P94_40 = test: as above; details: P. falciparum in erythrocytes, SYBR Green DNA, 72 h; series mostly up to 12.8 µM
In short: as §1

PC26 = test: as above; details: P. falciparum in erythrocytes, SYBR Green DNA, 72 h; series mostly up to 12.8 µM
In short: as §1

W2 = test: as above; details: P. falciparum in erythrocytes, SYBR Green DNA, 72 h; series mostly up to 12.8 µM
In short: as §1

[2] = biological target: Cytochrome P450 3A4 (Homo sapiens) (UniProt P08684); test: qHTS Assay for Inhibitors and Substrates of Cytochrome P450 3A4 (AID 884); note: nearly all actives have a fitted effect of over 50% in size; note: potency is the fitted concentration of half-maximal effect; for activity change, negative = inhibition: % is set by controls: 0 for no effect and ±100 for the full control effect
Cytochrome P450 3A4 (Homo sapiens), sequence (P08684 whole entry, looked up): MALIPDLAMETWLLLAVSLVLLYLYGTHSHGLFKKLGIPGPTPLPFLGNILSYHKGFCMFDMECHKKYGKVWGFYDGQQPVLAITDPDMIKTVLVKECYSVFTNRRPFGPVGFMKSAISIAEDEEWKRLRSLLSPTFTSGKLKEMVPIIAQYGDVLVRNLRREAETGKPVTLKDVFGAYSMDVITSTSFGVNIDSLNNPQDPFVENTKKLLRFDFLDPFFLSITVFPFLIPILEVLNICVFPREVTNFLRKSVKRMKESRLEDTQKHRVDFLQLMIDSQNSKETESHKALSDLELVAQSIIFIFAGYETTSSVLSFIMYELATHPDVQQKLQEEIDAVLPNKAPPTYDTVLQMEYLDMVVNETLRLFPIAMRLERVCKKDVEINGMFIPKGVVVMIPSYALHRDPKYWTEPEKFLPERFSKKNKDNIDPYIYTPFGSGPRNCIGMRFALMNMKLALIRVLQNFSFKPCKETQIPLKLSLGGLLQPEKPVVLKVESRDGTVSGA
In short: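 20 nM human CYP3A4 with 25 uM Luciferin-PPXE (at KM) in 200 mM KPO4, preincubated 10 min with compound; NADPH regeneration started a 60 min RT reaction. Luciferin detected by luminescence, normalized to 57 uM ketoconazole as full inhibition.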

[3] = biological target: Cytochrome P450 3A4 (Homo sapiens) (UniProt P08684); test: qHTS Assay for Activators of Cytochrome P450 3A4 (AID 885); note: nearly all actives have a fitted effect of over 65% in size; note: potency is the fitted concentration of half-maximal effect
In short: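 Quantitative HTS format: compounds preincubated with 20nM human CYP3A4 and Luciferin-PPXE substrate at KM, reaction started by NADPH regeneration, stopped after 60 min, luciferase luminescence read 20 min later.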

[4] = biological target: Cytochrome P450 2C19 (Homo sapiens) (UniProt P33261); test: qHTS Assay for Inhibitors and Substrates of Cytochrome P450 2C19 (AID 899); note: nearly all actives have a fitted effect of over 60% in size; note: potency is the fitted concentration of half-maximal effect
Cytochrome P450 2C19 (Homo sapiens), sequence (P33261 whole entry, looked up): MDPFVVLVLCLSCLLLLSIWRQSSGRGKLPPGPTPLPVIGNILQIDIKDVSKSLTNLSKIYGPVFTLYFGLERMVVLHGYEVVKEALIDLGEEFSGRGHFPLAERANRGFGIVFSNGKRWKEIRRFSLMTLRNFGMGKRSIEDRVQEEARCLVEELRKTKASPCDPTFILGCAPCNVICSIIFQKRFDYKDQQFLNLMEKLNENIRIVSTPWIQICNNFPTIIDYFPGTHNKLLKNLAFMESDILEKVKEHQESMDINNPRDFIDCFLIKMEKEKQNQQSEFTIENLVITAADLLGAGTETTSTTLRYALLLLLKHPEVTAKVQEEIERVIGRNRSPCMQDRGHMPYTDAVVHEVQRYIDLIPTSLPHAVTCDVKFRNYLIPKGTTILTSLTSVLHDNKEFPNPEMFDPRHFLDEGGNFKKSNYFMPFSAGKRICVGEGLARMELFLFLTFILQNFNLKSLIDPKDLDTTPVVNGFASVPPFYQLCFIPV
In short: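 NADPH-dependent conversion of Luciferin-H EGE (10uM, at KM) by 5nM enzyme in 50mM KPO4, 60 min at 37C following 10 min compound preincubation. Stopped with luciferin detection buffer; luminescence read after 20 min.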

[5] = biological target: Cytochrome P450 2D6 (Homo sapiens) (UniProt P10635); test: qHTS Assay for Inhibitors and Substrates of Cytochrome P450 2D6 (AID 891); note: nearly all actives have a fitted effect of over 60% in size; note: potency is the fitted concentration of half-maximal effect;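 for activity change, negative = inhibition: luciferin methyl ether substrate demethylated by CYP2D6 with NADPH regeneration; % is set by controls: 0 for no effect and ±100 for the full control effect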
Cytochrome P450 2D6 (Homo sapiens), sequence (P10635 whole entry, looked up): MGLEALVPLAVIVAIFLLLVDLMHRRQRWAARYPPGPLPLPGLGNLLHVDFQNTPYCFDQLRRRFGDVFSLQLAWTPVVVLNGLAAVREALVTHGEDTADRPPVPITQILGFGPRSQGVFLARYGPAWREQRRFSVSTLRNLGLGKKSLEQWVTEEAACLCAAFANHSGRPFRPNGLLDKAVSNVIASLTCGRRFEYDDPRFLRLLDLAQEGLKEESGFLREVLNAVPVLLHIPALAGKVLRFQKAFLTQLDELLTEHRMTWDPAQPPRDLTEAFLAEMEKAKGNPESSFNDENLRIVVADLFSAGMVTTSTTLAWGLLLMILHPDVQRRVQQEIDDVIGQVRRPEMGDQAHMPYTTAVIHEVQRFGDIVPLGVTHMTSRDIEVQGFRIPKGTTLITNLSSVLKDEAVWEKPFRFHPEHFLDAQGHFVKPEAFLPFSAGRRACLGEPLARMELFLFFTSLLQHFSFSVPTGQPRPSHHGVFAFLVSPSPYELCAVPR
In short: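 Human CYP2D6 (5 nM) with 30 uM Luciferin-ME EGE (at Km) in 100 mM KPO4, compound preincubated 10 min, then NADPH regeneration system for 60 min at room temperature. Luciferin read by luminescence; normalized to 1.43 uM quinidine.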

[6] = biological target: Cytochrome P450 2C9 (Homo sapiens) (UniProt P11712); test: qHTS Assay for Inhibitors and Substrates of Cytochrome P450 2C9 (AID 883); note: nearly all actives have a fitted effect of over 60% in size; note: potency is the fitted concentration of half-maximal effect; for activity change, negative = inhibition: % is set by controls: 0 for no effect and ±100 for the full control effect
Cytochrome P450 2C9 (Homo sapiens), sequence (P11712 whole entry, looked up): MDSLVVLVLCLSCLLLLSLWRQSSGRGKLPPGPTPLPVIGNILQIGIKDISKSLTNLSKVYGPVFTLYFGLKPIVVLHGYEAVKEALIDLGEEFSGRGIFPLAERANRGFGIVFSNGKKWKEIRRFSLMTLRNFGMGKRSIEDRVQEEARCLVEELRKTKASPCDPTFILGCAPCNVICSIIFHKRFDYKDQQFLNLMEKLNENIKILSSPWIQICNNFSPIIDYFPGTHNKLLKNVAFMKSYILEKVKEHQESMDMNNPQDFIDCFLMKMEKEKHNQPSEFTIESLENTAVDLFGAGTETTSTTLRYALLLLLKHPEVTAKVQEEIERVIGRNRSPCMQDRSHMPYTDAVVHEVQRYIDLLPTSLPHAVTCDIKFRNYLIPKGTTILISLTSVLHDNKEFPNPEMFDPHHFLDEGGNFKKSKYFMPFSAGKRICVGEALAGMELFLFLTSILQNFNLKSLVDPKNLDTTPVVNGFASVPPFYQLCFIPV
In short: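 A luminogenic readout tracked human CYP2C9 (10nM) converting deoxyluciferin (100uM, at KM) in 25mM KPO4 during 60 min at 37C with regenerated NADPH. Values normalized to 57uM sulphaphenazole as complete inhibition.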

CC(=O)OCC(=O)[C@@]1(O)[C@H](C)C[C@@H]2[C@H]3CCC4=CC(=O)C=C[C@]4(C)[C@]3(F)[C@@H](O)C[C@@]21C
inactive: Potency [1] | Potency (7G8) | Potency (CP215) | Potency (CP237) | Potency (CP260) | Potency (CP266) | Potency (CP269) | Potency (CP297) | Potency (CP315) | Potency (CP335) | Potency (GB4) | Potency (ICS) | Potency (P94_40) | Potency (PC26) | Potency (W2)

Cc1cccc(C)c1NC(=O)[C@H](C)N
active: Potency (CP297) 5100 nM
inactive: Potency (7G8) | Potency (CP237) | Potency (CP260) | Potency (CP335) | Potency (ICS) | Potency (P94_40) | Potency (W2)

COc1ccc([C@@H]2CC(=O)c3c(O)cc(O[C@H]4O[C@@H](CO[C@H]5O[C@@H](C)[C@@H](O)[C@@H](O)[C@@H]5O)[C@@H](O)[C@@H](O)[C@@H]4O)cc3O2)cc1O
inactive: Potency (7G8) | Potency (CP215) | Potency (CP237) | Potency (CP260) | Potency (CP266) | Potency (CP269) | Potency (CP297) | Potency (CP315) | Potency (GB4) | Potency (ICS) | Potency (P94_40) | Potency (PC26) | Potency (W2)

CC(=O)CC(=O)[C@@]1(O)CC[C@@H]2[C@@H]3C=C(C)C4=CC(=O)CC[C@@H]4[C@H]3CC[C@]21C
active: Potency [3] 2510 nM | Potency [4] 5010 nM
inactive: Potency [2]

Cn1c(-c2ccc3c(c2)OCO3)cc(=O)c2ccccc21
inactive: Potency [3]
active: Potency [5] 1580 nM

N#Cc1cccc(-c2cncnc2-n2ccnc2)c1
inactive: Potency [3]
active: Potency [2] 2510 nM

CN(C)c1ccc(-c2nccc(NCc3ccccc3)n2)cc1
active: Potency [5] 3160 nM
inactive: Potency [3]

C/C(=C(/CCO)SSC[C@@H]1CCCO1)N(C=O)Cc1cnc(C)nc1N
inactive: Potency [3]

COc1ccc(C[C@@](C)(N)C(=O)O)cc1OC
inactive: Potency (7G8) | Potency (CP215) | Potency (CP237) | Potency (CP260) | Potency (CP266) | Potency (CP269) | Potency (CP297) | Potency (CP315) | Potency (GB4) | Potency (ICS) | Potency (P94_40) | Potency (PC26) | Potency (W2)

COc1cc2c(cc1OC)-c1cc3ccc(OC)c(OC)c3c[n+]1CC2
inactive: Potency [3]

CC(C)(N=NC(C)(C)C(=N)N)C(=N)N
inactive: Potency [3] | activity change, negative = inhibition [5] 23.6% [at 11.4 µM]

C[N+]1(C)C[C@@H](O)C[C@@H]1C(=O)[O-]
inactive: Potency [4]

Cc1onc(-c2c(Cl)cccc2Cl)c1C(=O)N[C@H]1C(=O)N2[C@H]1SC(C)(C)[C@H]2C(=O)O
inactive: Potency [6] | Potency [5] | Potency [4]

COCC(=O)Nc1c(I)c(C(=O)NC[C@@H](O)CO)c(I)c(C(=O)N(C)C[C@@H](O)CO)c1I
inactive: Potency [1] | Potency (7G8) | Potency (CP215) | Potency (CP237) | Potency (CP260) | Potency (CP266) | Potency (CP269) | Potency (CP297) | Potency (CP315) | Potency (CP335) | Potency (GB4) | Potency (ICS) | Potency (P94_40) | Potency (PC26) | Potency (W2)

Nc1ccn([C@@H]2CC[C@H](CO)O2)c(=O)n1
inactive: Potency [6]

CC[C@@H]1OC(=O)[C@H](C)[C@H](O[C@@H]2C[C@](C)(OC)[C@H](O)[C@H](C)O2)[C@H](C)[C@H](O[C@@H]2O[C@@H](C)C[C@@H](N(C)C)[C@@H]2O)[C@](C)(O)C[C@H](C)C(=NOCOCCOC)[C@H](C)[C@H](O)[C@]1(C)O
inactive: Potency [3] | Potency [1] | Potency (7G8) | Potency (CP237) | Potency (CP335) | Potency (GB4) | Potency (ICS) | Potency (P94_40) | Potency (PC26)

C=CC1=C(C(=O)O)N2C(=O)[C@@H](NC(=O)/C(=N\OCC(=O)O)c3csc(N)n3)[C@@H]2SC1
inactive: Potency [1] | Potency (7G8) | Potency (CP215) | Potency (CP237) | Potency (CP260) | Potency (CP266) | Potency (CP269) | Potency (CP297) | Potency (CP315) | Potency (CP335) | Potency (GB4) | Potency (ICS) | Potency (P94_40) | Potency (PC26) | Potency (W2)

CCC(=O)O[C@@]1(C(=O)SCF)[C@@H](C)C[C@H]2[C@@H]3C[C@@H](F)C4=CC(=O)C=C[C@@]4(C)[C@]3(F)[C@@H](O)C[C@]21C
inactive: Potency (CP215) | Potency (CP266) | Potency (CP297) | Potency (CP315)
active: Potency (7G8) 2820 nM | Potency (ICS) 2510 nM | Potency (W2) 3220 nM

CCC(=O)O[C@@H]1[C@H](C)O[C@H](O[C@H]2[C@@H](N(C)C)[C@H](O)[C@@H](O[C@@H]3[C@@H](CC=O)C[C@@H](C)[C@@H](O)/C=C\C=C/C[C@@H](C)OC(=O)C[C@@H](OC(=O)CC)[C@H]3OC)O[C@H]2C)C[C@]1(C)O
inactive: Potency [1] | Potency (GB4) | Potency (PC26)
active: Potency (W2) 2030 nM

CNC[C@H](O)c1ccc(OC(=O)C(C)(C)C)c(OC(=O)C(C)(C)C)c1
inactive: Potency (CP237) | Potency (CP260) | Potency (CP266) | Potency (CP297) | Potency (CP335) | Potency (P94_40)

C[C@@H](C(=O)O)c1ccc(C(=O)c2ccccc2)s1
inactive: Potency [3] | Potency [1] | Potency (7G8) | Potency (CP215) | Potency (CP237) | Potency (CP260) | Potency (CP269) | Potency (CP297) | Potency (CP315) | Potency (CP335) | Potency (GB4) | Potency (ICS) | Potency (P94_40) | Potency (PC26) | Potency (W2)
active: Potency [4] 3980 nM

CCOC(=O)C1=C(C)NC(C)=C(C(=O)OC)[C@@H]1c1cccc([N+](=O)[O-])c1
inactive: Potency [3]
active: Potency [6] 316 nM | Potency [4] 126 nM
